This is an account of results in PubChem BioAssay AID1626 (SRMLSC, 2009).

Values joined by “and” are separate entries in the source; they are usually repeats but may differ in a detail not shown here. Equal entries are not always repeated. Out of some 220,000 compounds screened, about 2,000 (0.91%) were called active. Another 2% or so got no clear call; they are omitted. No stated cut-off is given here; in the data, inconclusive means inhibition above about 80% without an active follow-up result; inactive means below that; test concentration not stated here. These entries were drawn from the full list. Measured potencies and affinities stand elsewhere.

The experiment is described as follows: M. tuberculosis H37Rv growth inhibitors, H37Rv strain (AID 1626).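 Further: bacteria incubated seven days before Alamar blue readout; 0% = bacteria only wells and 100% = bacteria with antibiotic wells.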 Conditions: active compounds read high, concentration not given here.
On to `COCCNC(=O)c1ccc2c3n(nc2c1)-c1ccc(Cl)cc1CO3`, for which the inhibition is -12.9% (inactive).

Turning to `CCOC(=O)c1sc(NC(=O)CCN2CCC(C)CC2)c(C(=O)OCC)c1C`, the inhibition was 5.65% (inactive).

For the compound `O=C(COc1ncnc2ccccc12)c1ccc2c(c1)OCCO2`, the inhibition was -5.58% (inactive).

With `O=C(O)[C@H]1CCCC[C@H]1C(=O)Nc1ccc(Nc2ccccc2)cc1`, the inhibition is 3.28% (inactive).

For `O=C(O)C1CC=CCC1C(=O)Nc1ccccc1` (stereo not drawn), the inhibition was -3.59% (inactive). As to `CCCc1cc(=O)n2[nH]c(NCc3ccc(OC)c(OC)c3)nc2n1`, the inhibition was 3.17% (inactive). The figure for `Cc1ccc(C)c(NC(=O)C(Sc2ncnc3ccccc23)c2ccccc2)c1` (stereo not drawn) is -1.19% (inactive); for `CC(NC(N)=O)C(=O)Nc1ccc(Cl)c(S(=O)(=O)Nc2ccc(Cl)cc2)c1` (stereo not drawn) it is 0.16% (inactive); for `O=C(Nc1ccc(OC(F)F)c(Cl)c1)c1cccc(OC(F)F)c1` it is 10.2% (inactive). `COc1ccc(NC(=O)c2cccc(OC(F)F)c2)cc1Cl`: the inhibition was 0.2% (inactive). For `CCOc1ccc(NS(=O)(=O)c2cc(NC(=O)c3ccc(C)cc3)ccc2Cl)cc1`, the inhibition is 11.8% (inactive).

Consider `CCOC(=O)c1cc(NC(=O)NCc2ccco2)c(C)nc1C`, for which the inhibition was -7.42% (inactive). With `O=c1cc(N2CCCCC2)c2ccccc2o1`, the inhibition was -1.79% (inactive).

In the case of `CCOc1cc(CN2CCN(c3cccc(C(F)(F)F)c3)CC2)ccc1O`, the inhibition was -11.9% (inactive). `CCC/C=N/NC(=O)c1cccc(Br)c1`: the inhibition is 7.16% (inactive).

Turning to `O=C(CSc1nc(-c2ccccc2Cl)ns1)Nc1ccc2c(c1)OCO2`, the inhibition is 98.8% (inactive). In the case of `Cc1ccc(-c2nsc(SCC(=O)NCc3ccc4c(c3)OCO4)n2)cc1`, the inhibition was 13.2% (inactive). In the case of `COc1ccc(-c2nsc(SCC(=O)NCc3ccc4c(c3)OCO4)n2)cc1` it was 6.74% (inactive); in that of `Cc1ccccc1-c1nsc(SCC(=O)Nc2ccc3c(c2)OCO3)n1`, 16.3% (inactive). The figure for `Cc1ccc(NC(=O)C2CCCN(C(=O)c3ccc(Cl)cc3)C2)cc1C` (stereo not drawn) is 2.5% (inactive).

As to `CC1=NN(C(=O)c2ccco2)C(O)(c2ccccc2)C1` (stereo not drawn), the inhibition was -2.5% (inactive).

With `CC(=O)c1cccc(N(CC(=O)N2CCCCC2)S(C)(=O)=O)c1`, the inhibition was 1.7% (inactive). With `CCOc1cc(NC(=S)NCC2CCCO2)c(OCC)cc1NC(=O)c1ccc(F)cc1` (stereo not drawn), the inhibition was 1.9% (inactive). In the case of `COc1ccc(-c2[nH]ncc2CNCCn2cccn2)c(F)c1` it was -7% (inactive); in that of `COc1ccccc1OCC(O)CNCc1ccc2c(c1)OCO2` (stereo not drawn), -7.62% (inactive). For `Cc1[nH]n(-c2ccccc2)c(=O)c1C=NCCc1ccccc1`, the inhibition was 0.59% (inactive). The figure for `CCCCN=Cc1c(C)[nH]n(-c2ccccc2)c1=S` is -2.18% (inactive); for `CS/C(=C\[N+](=O)[O-])Nc1ccc(F)cc1` it is 3.42% (inactive); for `O=C(CN1CCCc2ccccc21)NC(=O)NC1CCCCC1` it is 6.06% (inactive). Consider `O=C(NC(Nc1nc2ccccc2s1)(C(F)(F)F)C(F)(F)F)c1ccccc1`, for which the inhibition was -8.04% (inactive). As for `O=C(NC(Nc1nc2ccc([N+](=O)[O-])cc2s1)(C(F)(F)F)C(F)(F)F)c1cccnc1`, the inhibition is 5.87% (inactive).

As to `Cc1cc2nnc(SCC(=O)NCc3cccs3)n2c(N)n1`, the inhibition is -5.08% (inactive). `COc1ccc(-c2nn(-c3ccccc3)cc2/C=N/NC(N)=S)cc1OC`: the inhibition is 2.96% (inactive). The figure for `COc1ccc(-c2nn(-c3ccccc3)cc2/C=N/n2cnnc2)cc1OC` is -15.3% (inactive); for `CCCn1nnnc1NC(=O)COc1ccc(CC)cc1` it is 0.65% (inactive). `CC(=O)N1N=C(c2cccnc2)OC1c1ccccc1Cl` (stereo not drawn): the inhibition is 2.68% (inactive). The figure for `NC(=O)c1ccc(NC(=O)COC(=O)/C=C/c2cccs2)cc1` is -2.1% (inactive); for `CCCCC(=O)Nc1ccc(C)c(O)c1` it is 2.73% (inactive). `O=C(CS)Nc1ccc2ccccc2c1`: the inhibition is -9.08% (inactive). For the compound `C/C(=C\C(=S)Nc1ccccc1)Nc1ccccc1`, the inhibition is 4.78% (inactive). Take `CC(C)CC(=O)Nc1ccc2ccccc2c1`: the inhibition was 85.1% (inactive) and -4.53% (inactive). In the case of `Cc1ccc(NC(=O)COC(=O)/C=C/c2cccs2)cc1` it was -0.47% (inactive); in that of `COc1ccc(N/C(C)=C/C(=S)Nc2ccccc2)cc1`, 29.2% (inactive); in that of `CCCCC(=O)Nc1cccc(NC(=O)CC)c1`, 3.01% (inactive).

For the compound `O=S(=O)(CCOc1ccccc1)c1nc2ccccc2[nH]1`, the inhibition is -6.66% (inactive).

For the compound `COCCCn1c(SCC(=O)Nc2nc3ccccc3s2)nnc1-c1ccoc1C`, the inhibition is 4.35% (inactive). The figure for `Cc1cc(C)c(S(=O)(=O)N2CCCCC2)c(C)c1N(C)S(=O)(=O)c1ccc(Cl)cc1` is 1.13% (inactive). Turning to `CCOc1nc(C)ccc1-c1noc(CC)n1`, the inhibition is -1.19% (inactive).

With `CCOC(=O)C1CSC(CC(=O)Nc2ccc(Cl)cc2)C(=O)N1` (stereo not drawn), the inhibition was -6.13% (inactive). The figure for `OC1(CNCc2cn[nH]c2-c2cc3ccccc3o2)CCCCC1` is -6.25% (inactive); for `COc1cccc(-n2c(SCc3c(C)noc3C)nnc2-c2cccc(S(=O)(=O)N(C)C)c2)c1` it is 4.97% (inactive); for `Cc1ccccc1OCc1csc(N)n1` it is 3.59% (inactive). In the case of `CN=C(C)c1c(O)c2ccccc2oc1=O` it was -1.28% (inactive); in that of `CC(C)N(C(=O)Cn1c(SCC(=O)Nc2nccs2)nc2ccccc21)C(C)C`, 0.44% (inactive). In the case of `CC(=O)N1N=C(c2cccc(Br)c2)OC12CCCC2` it was -8.1% (inactive). In the case of `CCC(=O)Nc1ccc(-c2csc(C)n2)cc1`, the inhibition was 45.9% (inactive). In the case of `Cc1nc(-c2ccc(NC(=O)CC(C)C)cc2)cs1` it was 31.2% (inactive); in that of `CCOC(=O)CS(=O)(=O)c1ccc2ccccc2c1`, -12.2% (inactive).

As to `CC(=O)Nc1ccc2ccccc2c1`, the inhibition was 12.4% (inactive).

Take `CCOC(=O)C(C(=O)OCC)C(Nc1ccccc1)c1ccccc1` (stereo not drawn): the inhibition is 1.08% (inactive).

Turning to `CC(=O)CC(=O)Nc1ccc(Nc2ccccc2)cc1`, the inhibition was 6.81% (inactive). For the compound `O=C(Nc1ccc(Cl)c([N+](=O)[O-])c1)ONC1=NCCCCC1`, the inhibition is 0.03% (inactive). The figure for `CCCNC(=O)NC(=O)CN1C(=O)NC(C)(c2ccc(C)cc2)C1=O` (stereo not drawn) is -1.35% (inactive); for `CC(C(N)=O)N1C(=O)C2C3C=CC(C3)C2C1=O` (stereo not drawn) it is -3.12% (inactive); for `Cc1ccc(-c2cc(C(=O)NCc3cccnc3)no2)cc1` it is 3.89% (inactive). As to `Cc1ccc(NC(=S)NCCc2c[nH]c3ccccc23)c(C)c1`, the inhibition is 4.17% (inactive). The figure for `Cc1nn(C)cc1/C=C/C(=O)c1cccs1` is 2.82% (inactive); for `Cc1c(/C=C/C(=O)c2cccs2)cnn1C` it is -1.78% (inactive); for `CCN(CC)C(=S)SCC(=O)Nc1ncc2c(n1)CC(C)(C)CC2=O` it is 1.56% (inactive). In the case of `CC(=O)C1=C(C)NC(SCC(N)=O)=C(C#N)C1c1ccco1` (stereo not drawn), the inhibition was -4.99% (inactive). In the case of `CC(=O)C1=C(C)NC(SCC(=O)c2ccc(Cl)cc2)=C(C#N)C1c1ccco1` (stereo not drawn) it was 50% (inactive); in that of `CC1=C(C(=O)Nc2ccccc2)C(c2ccco2)C(C#N)=C(SCC(=O)Nc2cccc(C)c2C)N1` (stereo not drawn), 4.09% (inactive); in that of `CC(=O)C1=C(C)NC(SCC(=O)c2ccc(Cl)cc2Cl)=C(C#N)C1c1ccco1` (stereo not drawn), 12.4% (inactive). The figure for `CC(=O)C1=C(C)NC(SCc2ccc(C#N)cc2)=C(C#N)C1c1ccco1` (stereo not drawn) is -1.27% (inactive); for `CC(=O)C1=C(C)NC(SCC(=O)c2ccccc2)=C(C#N)C1c1ccco1` (stereo not drawn) it is 43.6% (inactive); for `CC(=O)C1=C(C)NC(SCC(=O)c2cc(Cl)ccc2Cl)=C(C#N)C1c1ccco1` (stereo not drawn) it is 15.3% (inactive). The figure for `CCOc1ccccc1NC(=O)CSC1=C(C#N)C(c2ccco2)C(C(=O)Nc2nc3ccccc3s2)=C(C)N1` (stereo not drawn) is 49.1% (inactive); for `CN1CCN(C(=O)c2cc3nc(-c4ccc(F)cc4)cc(C(F)(F)F)n3n2)CC1` it is -1.56% (inactive); for `CC(C)OP(=O)(OC(C)C)C(O)c1ccc(Br)cc1` (stereo not drawn) it is -5.46% (inactive). Regarding `O=S(=O)(c1ccc(Cl)s1)N1CCC(Cc2ccccc2)CC1`, the inhibition was -5.95% (inactive).

On to `O=C(Nc1cccc([N+](=O)[O-])c1)c1ccc(N2CCCC2=O)cc1`, for which the inhibition is 3.44% (inactive). With `COc1cc(C(=O)NNC(=O)c2ccoc2C)cc(OC)c1OC`, the inhibition is -3.54% (inactive).

For `COc1ccc(C)cc1NC(=O)COC(=O)C1CCN(C(=O)c2ccc(Cl)cc2)CC1`, the inhibition was 3.93% (inactive).

On to `Cc1ccc(NC(=O)Cn2c(O)c(N=NC(=O)c3ccncc3)c3ccccc32)cc1`, for which the inhibition is -1.42% (inactive).

Regarding `O=C(C1CCCCC1)N1CCN(C(=O)C2CCCCC2)CC1`, the inhibition is -1.95% (inactive). The figure for `CCc1c(C)c(C#N)c2[nH]c3ccccc3n2c1=S` is -5.86% (inactive); for `CCc1cc(=S)n2c([nH]c3ccccc32)c1C#N` it is -2.47% (inactive). The figure for `Cc1c(CCC(=O)O)c(=O)n2c([nH]c3ccccc32)c1C#N` is -32.2% (inactive); for `Cc1c(CCC(C)C)c(=O)n2c([nH]c3ccccc32)c1C#N` it is 5.47% (inactive). In the case of `COc1c(O)ccc2cnn(-c3ccccc3C)c(=O)c12` it was -8.74% (inactive); in that of `CC1CC(C)CN(CC(O)COCCOc2ccc(Br)cc2)C1` (stereo not drawn), 0.51% (inactive). For `CCCCN1CC[C@H]2C=CC[C@@H](C(=O)Nc3ccccc3)[C@H]2C1=O`, the inhibition was -7.03% (inactive).

As to `COc1ccc2c(c1)c(=O)cc(-c1ccccc1)n2C`, the inhibition is -2.37% (inactive). The figure for `[O-][n+]1onc2c3ccnnc3ccc21` is 58.6% (inactive); for `Cn1c(-c2ccccc2)cc(=O)c2ccccc21` it is 1.71% (inactive); for `c1ccc(-c2cc3c(ccc4nonc43)nn2)cc1` it is -7.6% (inactive). In the case of `CCCCCC(=O)N/N=C(\C)c1ccc(N2CCCCC2)cc1` it was -2.51% (inactive); in that of `CCOc1ccc2cc(C3CC(c4ccco4)=NN3S(C)(=O)=O)c(=O)[nH]c2c1` (stereo not drawn), 0.83% (inactive).
